GCN5L2 inh: GCN5L2 (KAT2A) acetyltransferase inhibition; Q92830; GCN5L2 HAT assay, ThioGlo1 CoA-SH fluorescence; Potency, µM (titrated, usually from 58.9 µM), actives largely listed as inhibitors; actives 0.21% (n = 390,000)
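Free CoA generated was detected with ThioGlo1 (50uM) fluorescence at Ex340nm/Em540nm, read immediately and after 20 min at room temperature. Enzyme, 20 nM in HEPES pH 7.5 buffer, saw compounds 15 min before adding 75uM H3(1-25) peptide and 70uM acetyl-CoA.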
GLS inh: inhibitors of human glutaminase (GLS); GLS enzymatic activity, qHTS titration; Potency, µM (highest dose often 45.5 µM), hits mostly inhibitors; actives 0.21% (n = 410,000)
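hKGA in 45 mM KH2PO4 pH 8.2, 0.02% Tween-20 with pin-transferred compounds; 1 mM L-glutamine (stock) plus glutamate oxidase/HRP/Amplex Red coupling added. Fluorescence read initially and after 30 min at RT.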
Sfp PPTase inh: Sfp phosphopantetheinyl transferase inhibition. Q9F4F7. Biochemical Sfp PPTase activity, qHTS. Potency, µM, actives largely listed as inhibitors. actives 3.5% (n = 310,000);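 note: the enzyme is Sfp with the accession as filed and its product quenches rhodamine fluorescence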
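After 15 min at room temperature with compound, 15 nM Sfp received 5 uM rhodamine-CoA plus 12.5 uM BHQ-2-ybbR (50 mM Hepes pH 7.6, 10 mM MgCl2). Rate came from the fluorescence difference over 30 min, ex 525/em 598 nm.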
TrxR1 substrate: is turned over as a substrate by rat TrxR1 | Potency, µM (highest dose often 114 µM) | actives 0.01% (n = 390,000) | purified TrxR1 substrate turnover, NADPH consumption readout | O89049; note: nearly all actives have a fitted effect of over 50% in size
Target sequence (O89049 whole entry, looked up): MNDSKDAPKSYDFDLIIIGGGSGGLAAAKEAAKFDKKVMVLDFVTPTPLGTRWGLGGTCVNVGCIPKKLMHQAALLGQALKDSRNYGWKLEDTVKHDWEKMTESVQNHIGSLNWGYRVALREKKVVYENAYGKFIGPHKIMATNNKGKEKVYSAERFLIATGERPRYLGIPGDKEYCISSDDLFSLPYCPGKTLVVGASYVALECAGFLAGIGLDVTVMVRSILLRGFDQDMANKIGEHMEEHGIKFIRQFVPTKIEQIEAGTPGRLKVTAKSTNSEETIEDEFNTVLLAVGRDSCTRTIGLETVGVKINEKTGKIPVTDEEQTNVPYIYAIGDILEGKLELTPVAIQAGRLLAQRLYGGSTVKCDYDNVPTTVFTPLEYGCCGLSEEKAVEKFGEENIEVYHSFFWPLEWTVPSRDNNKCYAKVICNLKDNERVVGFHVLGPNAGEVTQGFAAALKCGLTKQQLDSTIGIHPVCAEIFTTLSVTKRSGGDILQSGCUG
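Rat TrxR1, dispensed at 90 nM, was prereduced with 400 uM NADPH (final) for 5 min at ~22 deg C, then incubated with compound 15 min before 400 uM selenite. A first-read NADPH fluorescence drop versus no-compound background flagged substrates.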
VDR inhibitor: blocks the human vitamin D receptor. P11473. VDR-SRC2-3 peptide fluorescence polarization, 2 h. Potency, µM, actives largely listed as inhibitors. actives 0.93% (n = 400,000)
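Fluorescence polarization assay measuring small-molecule disruption of VDR binding to the coregulator peptide SRC2-3. Compounds were pin-transferred (23 nl) into the reagent mix and incubated 2 h at room temperature before reading.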
TrxR1 inh: blocks rat thioredoxin reductase 1; actives 1% (n = 390,000); recombinant rTrxR1, NADPH fluorescence consumption, selenite substrate; Potency, µM (highest dose often 114 µM), actives largely listed as inhibitors; O89049; note: nearly all actives have a fitted effect of over 65% in size
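Rat TrxR1 (90 nM in the dispensed reagent) was pre-reduced with 400 uM NADPH for 5 min at room temperature, then incubated with compound for 15 min. After 400 uM selenite was added, NADPH fluorescence (Ex 340/Em 450 nm) was followed for 8 min.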
Numbers stand for hits; . = inactive; ? = inconclusive; / = no result given; ! = a repeat was not active; [ ] = another dose, or the depositor's remark. This is a sample that favours compounds with a hit; in the whole collection about 3.8% have one here. Calls come from the whole dose curve; as a rule, active = well fitted curve in the direction sought with a large enough effect; inconclusive = small, poorly fitted or top-dose-only effect, or another doubt; inactive = no such curve, though single readings can be large; an effect the other way counts as inactive or inconclusive.

SMILES | GCN5L2 inh | GLS inh | Sfp PPTase inh | TrxR1 substrate | VDR inhibitor | TrxR1 inh
C=CCc1ccc(OCCOCCOc2cccc3ccc(C)nc23)c(OC)c1 | . | . | ? | . | . | .
Cc1nc([N+](=O)[O-])cn1CC(=O)c1ccc(Cl)cc1 | . | . | . | . | . | .
COc1ccc(-c2cc(C(F)(F)F)n3ncc(C(=O)NCc4ccco4)c3n2)cc1 | . | . | 56µM | . | . | .
Cc1ccc(-c2nn(-c3ccccc3)cc2C(=O)O)o1 | ? | / | . | / | / | /
O=C1C=C(O)c2cccc(O)c2C1=O | ? | . | . | . | . | .
CS(=O)(=O)c1ccccc1C(=O)N(CCC1=CCCCC1)c1c(N)n(Cc2ccccc2)c(=O)[nH]c1=O | . | . | / | . | . | .
Oc1c(CN2CCCCC2)cc(Br)c2cccnc12 | . | . | 44.7µM | . | . | ?
O=C(O)c1ccccc1CSc1ncccc1C(=O)O | . | . | 45µM | . | . | .
O=C(Cn1nc(-c2ccco2)ccc1=O)Nc1ccc(Cl)c(Cl)c1 | . | . | 56.2µM | . | . | ?
O=C(NCN1CCc2ccccc2C1)c1ccccc1 | . | . | . | . | . | .
NC1(C(=O)O)CC(C(=O)O)C1 (stereo not drawn) | . | / | 50.1µM | / | . | /
Cc1cccc(-n2c(SCC(N)=O)nc3c(c2=O)C2(CCCC2)Cc2ccccc2-3)c1 | . | . | . | . | . | .
Cc1cc(C)c(OCCCCN2CCNCC2)c(C)c1 | . | . | . | . | . | .
CC1(C)CC2C1CC[C@]1(C)CCC3C(C(=O)O)CC(=O)O[C@]32C1 (stereo partly drawn) | 7.9µM | / | . | / | . | /
CC(/C=N/n1c(-c2n[nH]c3c2CCC3)n[nH]c1=S)=C\c1ccco1 | . | ? | 45µM | . | . | ?
CCOC(=O)Cn1c2c(c(=N)c3c1CCC3)CCC2 | . | . | . | . | . | .
CCN(CC)CCCN1C(=O)C(=O)/C(=C(/O)c2ccc(C)cc2)C1c1ccccn1 (stereo not drawn) | / | . | ? | . | . | .
COc1cc(NC(=O)CCNC(=O)Cn2cnc3sc4c(c3c2=O)CCCC4)cc(OC)c1OC | . | . | . | . | . | .
O=C(O)CCCNC(=O)CC1S/C(=N/N=C/c2ccccc2O)NC1=O (stereo not drawn) | . | . | . | . | . | .
Clc1ccc2c(N/N=C/c3ccc(Br)cc3)ccnc2c1 | . | . | ? | . | . | .
NC1(C(=O)O)CCC1 | . | / | ? | / | . | /
COc1cc(OC)c2c(c1)C(=O)c1cc(OC)cc(OC)c1C2=O | . | . | . | . | . | .
C=CCOc1c(Cl)cc(CNc2ccc(N(C)C)cc2)cc1OC | . | . | 3.5µM | . | 2.2µM | ?
S=c1[nH]nc(Cn2cnc3ccccc32)n1-c1ccccc1Cl | . | . | 89µM | . | . | .
CCOC(=O)c1c(NC(=O)CSc2nc3ccccc3o2)sc(C)c1C | . | . | 44.7µM | . | . | .
SMILES | GCN5L2 inh | GLS inh | Sfp PPTase inh | TrxR1 substrate | VDR inhibitor | TrxR1 inh
CCOc1ccccc1NS(=O)(=O)c1ccc2[nH]c3c(c2c1)CCCCC3 | . | . | / | . | . | .
COc1ccc(OC)c(C2CC(=O)NC(SC)=C2C#N)c1 (stereo not drawn) | . | . | . | . | . | .
C[n+]1cccc(/C=N/Nc2nc(Cl)c(C#N)c(Cl)c2Cl)c1 | . | . | . | . | . | 50.1µM
CCOC(=O)c1sc(N2N=C(C)/C(=C\c3ccc(OCC(=O)OC)cc3)C2=O)nc1C | . | . | . | . | ? | .
CN(C)CCCNc1cc(C(C)(C)C)nc2c(-c3ccccc3)cnn12 | . | . | 50µM | . | . | .
Oc1ccc(C2CNCc3sccc32)cc1O (stereo not drawn) | . | ? | / | . | 12.6µM! | ?
CC(C)(C)c1cc[n+](-c2[nH]c(=O)sc2/C=N/NC(=O)c2ccccc2[O-])cc1 | . | . | . | . | . | .
CCOC(=O)c1ccc(CC(=O)c2ccc(O)c(O)c2O)o1 | . | ? | 6.31µM | . | . | .
CC1=Nc2cc(C(=O)NC3CCCC3)ccc2Sc2ccc(Cl)cc21 | . | . | / | . | . | .
Cc1ccc2cc(NC(=O)c3ccc(C(C)(C)C)cc3)ccc2n1 | . | . | 79.4µM | . | . | .
COC(=O)CCC(=O)OC1(C)C(=O)C2=COC(c3ccc(OC)cc3)=CC2=C(Br)C1=O (stereo not drawn) | . | ? | . | . | ? | 14µM
Cc1ccc(NC(=O)c2nc(S(=O)(=O)Cc3ccccc3C)ncc2Cl)cc1C | . | . | . | . | ? | 32µM
CC(=O)Nc1ccc2c(O)cc(S(=O)(=O)O)cc2c1 | / | 10µM | / | . | . | .
Nc1ccc(Nc2ccccc2)c(S(=O)(=O)O)c1 | . | ? | . | . | . | .
O=C1N=c2ccccc2=C1c1[nH]c(=S)[nH]c1O | . | . | . | . | . | .
COC(=O)C1C(=O)C2=C(CC1C)NC(=O)CC2c1ccc(F)cc1 (stereo not drawn) | . | . | . | . | . | .
Cc1ccc(-c2ccccc2NC(=O)CS(=O)CC(=O)Nc2ccc(C)c(Cl)c2)o1 (stereo not drawn) | . | . | . | . | 45µM | 3.5µM
O=c1cc(-c2ccc([N+](=O)[O-])cc2)nc2cc(-c3ccc(F)cc3)[nH]n12 | . | . | 44.7µM | . | . | .
CCCCC(=O)Nc1ccc(C2C(=O)c3ccccc3C2=O)cc1 | / | 18µM | / | . | . | .
NS(=O)(=O)c1ccc(CCNC(=O)/C=C/c2ccc(S(=O)(=O)N3CCOCC3)cc2)cc1 | / | . | / | . | . | .
NC(=S)NNc1cc(Cl)cc(Cl)c1 | . | . | 14µM | . | ? | .
CCc1ccc(C(=O)CSC2=C(C#N)C(c3ccco3)C(C(C)=O)=C(C)N2)cc1 (stereo not drawn) | . | / | 56µM | . | . | ?
O=C(COC(=O)c1cc(S(=O)(=O)N2CCc3ccccc3C2)ccc1Cl)NCc1ccco1 | ? | . | 45µM | . | ? | ?
CC(C)OCCCNC(=O)c1ccc(CS(=O)(=O)c2cccc(C(F)(F)F)c2)o1 | . | . | . | . | . | .
C=CCNC(=S)Nc1ccc(C(N)=O)cc1 | . | . | . | . | . | .
CCc1ccc(Nc2cc(C(=O)NCCCN3CCOCC3)c3ccccc3n2)cc1 | . | . | 35µM | . | . | .
Oc1cccc(/C=N/N2CCCCC2)c1O | . | . | . | . | . | .
Cc1ccc(-c2csc(Nc3ccc(S(N)(=O)=O)cc3)n2)o1 | . | ? | 10µM | . | . | .

High-throughput results deposited in PubChem by National Center for Advancing Translational Sciences (NCATS).
